Data taken from PubChem BioAssay (Tox21).
Values joined by “and” are separate entries in the source; they are usually repeats but may differ in a detail not shown here. Equal entries are not always repeated. Inconclusive results are not listed. A call without a number means that no potency is given here. Unmarked numbers belong to inactive results. Active and inactive are the calls of the source. Calls follow the shape of the dose curve; as a rule, active = well fitted cell-killing curve with a large enough effect in the repeat runs; inconclusive = weak or mixed curves, or effect the other way; inactive = flat fitted curve, though single readings scatter.

experiment: qHTS assay to identify small molecule agonists of the constitutive androstane receptor (CAR) signaling pathway - cell viability counter screen (AID 1224836); conditions: HepG2-CYP2B6-hCAR viability, CellTiter-Fluor, 23 h, PK11195 added to every well; series mostly up to 92.4 µM; viability change, negative = cytotoxic: at the top concentration; also: nearly all actives have a fitted effect of over 45% in size
Description: U.S. Tox21 Program National Center for Advancing Translational Sciences [NCATS] NIH Chemical Genomics Center [NCGC] U.S. Environmental Protection Agency [EPA] National Institutes of Environmental Health Sciences [NIEHS] National Toxicology Program [NTP] U.S. Food and Drug Administration [FDA] Tox21 Assay Overview: The constitutive androstane receptor (CAR) is a nuclear receptor which regulates multiple drug metabolizing enzymes (DMEs) and transporters. Activating CAR will generally increase the transcription and subsequent translation of CYP2B6 and CYP3A4. These two DMEs represent about 50% of the drug metabolizing potential in the body. […] Recently, there have also been studies performed indicating CARs role in energy metabolism and cancer therapy. Therefore, inducing CARs activity could have a potential effect on diabetes and cancer. Identifying environmental toxins and compounds which modulate CAR, through the use of the Tox21 10K compound collection, will be an important step in determining the toxicity and potential therapeutic effects these factors will have on the human body. To differentiate true CAR agonists from cytotoxic substances, the assay is multiplexed with a cell viability assay.
Tox21 Assay Protocol Summary: A double-stable (hCAR and CYP2B6-2.2kb) transfected cell line, derived from human hepatoma (HepG2) cells, was utilized for the duration of the quantitative high-throughput screens. The HepG2-CYP2B6-hCAR cells were dispensed at 2500 cells/4 uL/well in 1536-well white solid bottom plates using a Multidrop Combi. After the assay plates were incubated at 37 C/5% CO2 for 4 hrs, 23 nL of compounds at 15 concentrations (from 5-48 columns) or positive control (from 1 to 4 columns) were transferred to the assay plates using a Pintool station. One uL of PK11195 (final concentration = 0.75 uM) was added, using a Flying Reagent Dispenser, inside each well. After a 23 hr incubation period at 37 C/5% CO2, 1 uL of CellTiter-Fluor reagent was added into each well of the assay plates using a Flying Reagent Dispenser. The fluorescence intensity in the plates was then measured using a ViewLux plate reader.
Potency is read from the fitted curve at half-maximal effect.

Question: Which Potency does the source give for `CC(CCl)OP(=O)(OC(C)CCl)OC(C)CCl` (stereo not given) here?
Answer: inactive

Question: For `O=C1C(c2[nH]c3ccccc3c2O)=Nc2ccccc21`, which Potency is on record?
Answer: inactive

Question: With `CC(O)CC(C)(C)O` (stereo not given) as the compound, how does the Potency read?
Answer: inactive

Question: With `O=C(OCC1CCC2OC2C1)C1CCC2OC2C1` (stereo not given) as the compound, how does the Potency read?
Answer: inactive

Question: Which Potency does the source give for `CCCCCC(=O)O` here?
Answer: inactive

Question: With `CNC(=S)N(C)C` as the compound, how does the Potency read?
Answer: inactive

Question: Which Potency does the source give for `CC(C)(C)c1cc(Cc2cc(C(C)(C)C)c(O)c(C(C)(C)C)c2)cc(C(C)(C)C)c1O` here?
Answer: inactive

Question: Which Potency does the source give for `N#Cc1ccccc1` here?
Answer: inactive

Question: Which Potency does the source give for `CC1(C)NC(=O)NC1=O` here?
Answer: inactive

Question: Which Potency does the source give for `O=[N+]([O-])c1ccc2nc[nH]c2c1` here?
Answer: inactive

Question: Which Potency does the source give for `C=C(C)[C@H]1CC=C(C)C(=O)C1` here?
Answer: inactive

Question: Which Potency does the source give for `OCc1cccc(Oc2ccccc2)c1` here?
Answer: inactive

Question: With `O=C1c2ccccc2CCc2ccccc21` as the compound, how does the Potency read?
Answer: inactive

Question: Which Potency does the source give for `CC(C)=CCl` here?
Answer: inactive

Question: With `NCCN1CCNCC1` as the compound, how does the Potency read?
Answer: inactive

Question: Which Potency does the source give for `NC(=S)NNC(N)=S` here?
Answer: inactive

Question: Which Potency does the source give for `CCNc1cccc(C)c1` here?
Answer: inactive

Question: With `Clc1ccccn1` as the compound, how does the Potency read?
Answer: inactive

Question: For `CCCCCCCCCCN`, which Potency is on record?
Answer: inactive

Question: With `COc1ccc([N+](=O)[O-])cc1N` as the compound, how does the “viability change, negative = cytotoxic” value read?
Answer: -13.5%

Question: With `O=C(O)CCCCCCCCC(=O)O` as the compound, how does the Potency read?
Answer: inactive

Question: For `C=CCc1ccc(OC)c(OC)c1`, which Potency is on record?
Answer: inactive

Question: With `COc1ccc(OC)cc1` as the compound, how does the Potency read?
Answer: inactive

Question: With `CCO[Si](CCCN)(OCC)OCC` as the compound, how does the Potency read?
Answer: inactive

Question: For `CC(=O)c1ccc(O)cc1`, which Potency is on record?
Answer: inactive

Question: For `Nc1nc(N)nc(-c2ccccc2)n1`, which Potency is on record?
Answer: inactive

Question: Which Potency does the source give for `NCCCCCCN` here?
Answer: inactive

Question: With `CC(C)OC(=O)COc1ccc(Cl)cc1Cl` as the compound, how does the Potency read?
Answer: inactive

Question: Which Potency does the source give for `CC(=O)Oc1ccc(C)cc1` here?
Answer: inactive

Question: With `CCCCC(C=O)CC` (stereo not given) as the compound, how does the Potency read?
Answer: inactive

Question: For `COc1ccc(CCC(C)=O)cc1`, which Potency is on record?
Answer: inactive

Question: Which Potency does the source give for `O=S(=O)(O)c1ccccc1` here?
Answer: inactive

Question: With `C=CCCCCCCCCC(=O)O` as the compound, how does the Potency read?
Answer: inactive

Question: For `COc1ccc(C)cc1N`, which Potency is on record?
Answer: inactive

Question: With `CC(C)(C#N)c1cc(Cn2cncn2)cc(C(C)(C)C#N)c1` as the compound, how does the Potency read?
Answer: inactive

Question: For `CCCCOC(=O)c1ccc(N)cc1`, which Potency is on record?
Answer: inactive

Question: For `O=S(=O)(O)c1ccc(N=Nc2c(O)ccc3cc(S(=O)(=O)O)ccc23)cc1`, which Potency is on record?
Answer: 54.7 µM (active) and 30.6 µM (active)

Question: For `CC(=O)CC(C)(C)O`, which Potency is on record?
Answer: inactive

Question: With `CC(=O)OC1CC(C)OC(C)O1` (stereo not given) as the compound, how does the Potency read?
Answer: inactive

Question: For `Cc1ccc(C(C)C)c(O)c1`, which Potency is on record?
Answer: inactive
